aSyn UTR act: Activators via SNCA 5'UTR binding, MLPCN; activity score, % (tested at 7.5 µM), hits read low; alpha-synuclein 5'UTR reporter, activators screen; 7.1% of 300,000 active; AID 1814, 2009; in the data active means activity score below about -60%
* hit, by the source's call. A selection follows.

SMILES	aSyn UTR act
Cc1sc2ncnc(SCC(=O)c3cccs3)c2c1C	-73*
O=C(Nc1ccccc1Br)c1ccc(N2CCCC2=O)cc1	-124*
COc1ccc(Cc2nc(-c3ccc(NC(=O)c4cccnc4)cc3)no2)cc1	75
Cc1ccc(/C=N/Nc2ncnc3nc[nH]c23)cc1	-63*
Cc1cc(=O)oc2cc(Nc3ccccc3)ccc12	-90*
Cc1ccc(NC(=O)Nc2cccnc2)cc1Cl	-111*
c1ccc(OCCOc2ncnc3ccccc23)cc1	-184*
O=[N+]([O-])c1cc(CN2CCN(c3cccc(C(F)(F)F)c3)CC2)c2cccnc2c1O	71
O=C(c1cccc([N+](=O)[O-])c1)n1nc(-c2ccccc2)nc1NCc1ccccc1	-68*
CCCCC(=O)NC(c1ccc(C(C)C)cc1)c1ccc2cccnc2c1O (configuration not stated)	112
COc1ccc(CCNc2ncnc3sc(C)cc23)cc1OC	77
Nc1nc(Nc2ccccc2)sc1C(=O)c1ccccc1	-121*
O=[N+]([O-])c1cccc(/C=N/Nc2ccccn2)c1	-230*
Cc1nn(-c2ccccc2)c2c1C(O)n1c(nc3ccccc31)S2 (configuration not stated)	-67*
O=C(Nc1cccc(-c2ccc(N3CCOCC3)nn2)c1)c1ccccc1Cl	-110*
Cc1ccc(-c2cc(=O)c3cc(Cl)ccc3[nH]2)cc1	-92*
CCOc1ccc(-c2cc(CCCC(=O)NCCCOC)no2)cc1	87
CCN1CCN(c2ccc(NC(=O)c3ccccc3F)cc2Cl)CC1	-136*
COc1ccc2c(C)nc(Nc3nc(C)c(C)c(=O)[nH]3)nc2c1	103
COC(=O)c1ccc2c(c1)C(=O)/C(=C/c1ccc(C)cc1)O2	-143*
C=CCn1c(=O)c(C(=O)Nc2ccc(C)cc2)c(O)c2ccccc21	-76*
CCOC(=O)c1nnc2cc(-c3ccc(Br)cc3)nn2c1C	-114*
CC(C)(C)n1ncc2c(=O)n(CC(=O)NCc3ccccc3Cl)cnc21	-90*
Cn1ccnc1Sc1ccc(/C=N/NC(=O)c2ccccc2O)cc1[N+](=O)[O-]	-62*
Clc1ccc(-c2nnsc2SCc2ccccc2)cc1	-75*
SMILES	aSyn UTR act
Cc1ccc(-c2nc(C)c(C(=O)O)s2)cc1	-208*
CSc1nsc(N/N=C/c2ccc3c(c2)OCO3)c1C#N	-231*
O=C(Nc1ccc(NC(=O)c2ccco2)cc1)c1ccco1	-109*
COc1ccc(NC(=O)c2cc(C)on2)cc1	-106*
Cc1ccnc(Nc2nc(-c3ccc(Cl)cc3)cs2)c1	-163*
Cc1ccc2sc(-c3ccc(NC(=O)c4cc(-n5cnnc5)ccc4Cl)cc3)nc2c1	-153*
N#CC1=C(N)Oc2cc(N)ccc2C1c1cc(Br)cs1 (configuration not stated)	-75*
COc1cc(/C=C/c2nc(-c3ccccc3O)n[nH]2)cc(OC)c1OC	-117*
Cc1ccc2nc(-c3ccc(NS(=O)(=O)c4c(C)n(C)c(=O)n(C)c4=O)cc3)sc2c1	-94*
Clc1ccc(-c2cn3c(n2)-c2ccccc2C3)cc1Cl	-67*
CC(=O)Nc1nc(-c2ccc3c(c2)CC(C)N3C(=O)C2CC2)c(C)s1 (configuration not stated)	-295*
COc1cc2[nH]c(C(=O)Nc3ccc(F)cc3)cc2c(OC)c1OC	-229*
CC(=O)n1nc(-c2ccc(C)cc2)nc1NCc1ccco1	-161*
CC(=O)Nc1cccc(-c2nnc(-c3ccccc3)o2)c1	-150*
O=C(COc1ccc2c(c1)OCO2)Nc1cccc(F)c1	-94*
Cn1cc(C(=O)Nc2ccc(Cl)c(Cl)c2)cn1	-85*
O=C(Nc1cccc(O)c1)c1ccc(Br)cc1	-181*
CC(=O)c1cc(C#N)c(SCC(=O)OC(C)(C)C)nc1C	-116*
COc1cc(NC(=O)c2ccc3snnc3c2)cc(OC)c1	-65*
Clc1ccc(-c2n[nH]c3c2CCCC3)cc1	-70*
COc1ncccc1-c1nnn(-c2ccc(C)cc2)n1	-161*
Cc1ccccc1N=CC1=C(O)c2ccccc2C1=O	-138*
Cc1occc1C(=O)N/N=C/c1ccccn1	-84*
Cc1csc(N/N=C/c2ccccn2)n1	69
N/C(=N\NC(=O)c1cccs1)c1cc2ccccc2oc1=O	-64*
SMILES	aSyn UTR act
COc1cc(OC)c(C(=O)O/N=C(\N)c2cccc(C)c2)cc1OC	-67*
CN(C)CCn1cnc2c(c1=N)C(c1ccccc1)c1ccc3ccccc3c1O2 (configuration not stated)	90
COc1ccc2cc(-c3ccccc3)c(=O)oc2c1	-72*
Nc1nonc1-n1nnc(C(=O)N/N=C/c2cc(Br)ccc2O)c1CNc1ccccc1	70
O=C(Nc1cc2c(ccc3ccccc32)oc1=O)C1CCCCC1	-62*
O=C(C1CC(c2ccc(F)cc2)=NO1)N1CCCCC1 (configuration not stated)	-141*

Screens from PubChem.
